# Shown are actives, neighbours in structure and some others; about 3.5% of the full set was active somewhere.
# GDH-TPI counter-1: inhibits GDH-TPI coupling enzymes, artifact for Mtb FBA screen. 360,000 compounds, 1.2% hits. inhibition, % at 4.8 µM. GDH-TPI coupled enzyme counterscreen, NADH absorbance; in the data active = inhibition above about 30%
# Rv3671c protease: inhibits the M. tuberculosis serine protease Rv3671c | AID 2606 | inhibition, % at 5.96 µM | 320,000 compounds, 0.048% hits; in the data active = inhibition above about 38%;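 note: extracellular domain of Rv3671c used as enzyme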
# Mtb UGM inh: blocks M. tuberculosis UGM enzyme. purified UGM, fluorescence polarization probe displacement. inhibition, % at 10 µM. 320,000 compounds, 0.06% hits. AID 504406; in the data active = inhibition above about 10%, passing the limit was not always enough
# Target sequence (P9WIQ1 whole entry, looked up): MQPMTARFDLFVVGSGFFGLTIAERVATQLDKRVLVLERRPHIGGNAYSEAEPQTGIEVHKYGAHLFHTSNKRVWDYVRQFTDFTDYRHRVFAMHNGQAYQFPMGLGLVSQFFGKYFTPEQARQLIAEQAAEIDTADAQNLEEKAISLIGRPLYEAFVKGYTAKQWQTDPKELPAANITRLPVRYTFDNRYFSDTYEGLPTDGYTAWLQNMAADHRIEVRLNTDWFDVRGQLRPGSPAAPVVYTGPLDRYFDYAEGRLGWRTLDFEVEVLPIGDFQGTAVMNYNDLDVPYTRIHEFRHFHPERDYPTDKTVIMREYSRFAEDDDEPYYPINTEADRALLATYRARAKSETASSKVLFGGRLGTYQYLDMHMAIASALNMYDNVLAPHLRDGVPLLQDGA
# Mtb FBA inh: inhibitors of M. tuberculosis fructose-bisphosphate aldolase; 360,000 compounds, 2.3% hits; inhibition, % at 1 µM; P9WQA3; purified M. tuberculosis FBA, fluorescence read-out
# Mtb FBA confirm: confirmation of M. tuberculosis fructose-bisphosphate aldolase inhibitors; 5,600 compounds, 78% hits; purified M. tuberculosis FBA, fluorescence read-out; inhibition, % at 1 µM; shares compounds with Mtb FBA inh
# GDH-TPI counter-2: inhibits GDH-TPI coupling enzymes, flagging Mtb FBA hits; shares compounds with Mtb FBA inh; inhibition, % at 1 µM; GDH-TPI coupled enzyme counterscreen, fluorescence; 5,600 compounds, 81% hits; AID 652141; in the data active = inhibition above about 10%
# GDH-TPI DR: inhibits GDH-TPI coupling enzymes in dose response; shares compounds with Mtb FBA inh; GDH-TPI coupled enzyme assay, fluorescence, artifact counterscreen; AID 652145; IC50, µM; 170 compounds, 79% hits; call rule not given here
# Hits are given with their value; 0 = inactive; - = not tested or not shown; + = active, no number. Cut-off read from the data, not from the text of the source, unless noted: active = inhibition above about 27%; inactive = the rest.
SMILES,GDH-TPI counter-1,Rv3671c protease,Mtb UGM inh,Mtb FBA inh,Mtb FBA confirm,GDH-TPI counter-2,others
O=C(O)c1cccnc1SCc1cn2cc(Br)ccc2n1,0,0,0,0,-,-,
CC(=O)Nc1nnc(/C=C/c2cccc([N+](=O)[O-])c2)s1,0,0,0,0,-,-,
CCCn1c(/C=C/c2cc[n+](C)cc2)nc2ccccc21,0,0,0,0,-,-,
C=CCN1C(=O)[C@]2(c3ccccc31)C1CCCC=C1C(C#N)=C(N)C2(C#N)C#N (some centres not stated),0,0,0,0,-,-,
Cc1ccc2cc(S(=O)(=O)NCCC(=O)O)ccc2c1,0,0,0,0,-,-,
COc1ccc(Cn2c(/C=C/c3ccccc3)nc3ccccc32)cc1,0,0,0,48,169,138,
CC(=O)c1cc(F)c(N2CCN(C(=O)COc3ccccc3F)CC2)cc1C,0,0,0,38,0,0,
CC1CN=C(NC(=O)c2cccc([N+](=O)[O-])c2)S1 (configuration not stated),0,0,0,0,-,-,
CCn1c2ccccc2c(=O)c2ccccc21,0,0,0,87,0,0,
Cc1cccnc1C(NC(=O)C1CCN(CCCOc2ccc(F)cc2)CC1)c1ccccc1 (configuration not stated),0,-,-,0,-,-,
Cc1ccc(OCC(=O)NCCNC(=O)c2cnccn2)cc1C,0,-,-,0,-,-,
CC(=O)Nc1cc(NC(C)=O)ncn1,0,0,0,0,-,-,
CCCCNC(=S)NNC(=O)c1cc(-c2ccncc2)nc2ccccc12,0,0,0,0,-,-,
CN(C)CCN(C(=O)C1=COCCO1)c1nc2ccc(F)cc2s1,0,0,0,0,-,-,
Cc1cc2[nH]c(=O)cc(-c3ccccc3)n2n1,0,0,0,34.0,153.3,119.8,
O=C(Nc1ccccc1C(=O)Nc1nccs1)c1ccccc1,-,-,-,0,-,-,
CCCC(C(=O)Nc1ccc2c(C)cc(=O)oc2c1)c1ccccc1 (configuration not stated),0,0,0,28,0,0,GDH-TPI DR=2.8
CC1=C(C(=O)N(C)C)CC(CC(=O)NC2CC2)C(=O)N1Cc1ccccc1 (configuration not stated),0,-,-,0,-,-,
CCN(CC)c1ccc(-c2sc(Nc3ccccc3)n[n+]2-c2ccc(F)cc2)cc1,0,0,0,0,-,-,
Cc1cc(OC(C)C(=O)NCCCN2CCOCC2)c2c(C)cc(=O)oc2c1 (configuration not stated),0,0,0,56.4,0,0,GDH-TPI DR=2.73
Cc1ccc2[nH]c(=O)c(-c3noc(C(C)C)n3)cc2c1,0,0,0,0,-,-,
COc1cccc(-c2cc3nc(-c4ccccc4)cc(N4CCCC(O)C4)n3n2)c1 (configuration not stated),0,0,0,102,199,141,
CCc1nc(-c2cc3ccc(C)cc3[nH]c2=O)no1,0,0,0,30.5,90.7,81.6,
Cn1cc(C2NC(=O)c3ccccc3N2)c2ccccc21 (configuration not stated),0,-,-,0,-,-,
CC1CCc2nc(/C(C#N)=C/c3ccncc3)sc2C1 (configuration not stated),0,0,0,28,0,0,
SMILES,GDH-TPI counter-1,Rv3671c protease,Mtb UGM inh,Mtb FBA inh,Mtb FBA confirm,GDH-TPI counter-2,others
COc1ccc2c(C)c(CC(=O)N3C[C@H]4C[C@@H](C3)c3cccc(=O)n3C4)c(=O)oc2c1OC,0,0,0,29.9,0,0,
CCCc1cc(=O)oc2cc(C)cc(OC(C)C(=O)NCCCN3CCOCC3)c12 (configuration not stated),0,0,0,79.8,0,0,
Cc1ccc(-c2nc(Nc3cccc(O)c3)c3ccccc3n2)cc1,0,0,0,0,-,-,
COCC(C)NC(=O)c1ccccc1OC(C)=O (configuration not stated),0,0,0,35,42,38,
COc1ccc(CC(=O)Nc2ccc(-c3cn4ccccc4n3)cc2)cc1OC,0,0,0,71,0,0,
CCOC(=O)c1[nH]c2ccc(OC)cc2c1NC(=O)CCN1CCCC(C)C1 (configuration not stated),0,0,0,35,+,+,
COc1ccc(CC(=O)Nc2ccc(-c3cn4ccccc4n3)cc2)cc1,0,0,0,66,+,+,
CCCc1nc2ccc(C)cn2c1Cc1cccc(F)c1,-,-,-,28,43,31,
